Results reported in PubChem BioAssay (Tox21).
Results filed as inconclusive are left out. More than one record can exist for a structure, and the calls need not agree. Calls of active or inactive are those of the source. Unless noted, calls follow the shape of the dose curve; as a rule, active = well fitted curve in the direction sought with a large enough effect in the repeat runs; inconclusive = weak or mixed curves; inactive = no such curve, though single readings can be large; an effect the other way counts as inactive or inconclusive.

Experiments:
[1] = qHTS assay to identify aromatase inhibitors - cell viability counter screen (AID 743084);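 also: cells stimulated with testosterone during compound exposure; nearly all actives have a fitted effect of over 55% in size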
[2] = target: Aryl hydrocarbon receptor (Homo sapiens) (UniProt P35869); test: qHTS assay to identify small molecule that activate the aryl hydrocarbon receptor (AhR) signaling pathway (AID 743085); also: nearly all actives have a fitted effect of over 15% in size; also: potency is read from the fitted curve at half-maximal effect;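 as to activation: HG2L7.5c1 human HepG2 liver cells with stably integrated DRE-driven firefly reporter; series mostly up to about 70 µM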
Sequence of Aryl hydrocarbon receptor (Homo sapiens) (P35869 whole entry, looked up): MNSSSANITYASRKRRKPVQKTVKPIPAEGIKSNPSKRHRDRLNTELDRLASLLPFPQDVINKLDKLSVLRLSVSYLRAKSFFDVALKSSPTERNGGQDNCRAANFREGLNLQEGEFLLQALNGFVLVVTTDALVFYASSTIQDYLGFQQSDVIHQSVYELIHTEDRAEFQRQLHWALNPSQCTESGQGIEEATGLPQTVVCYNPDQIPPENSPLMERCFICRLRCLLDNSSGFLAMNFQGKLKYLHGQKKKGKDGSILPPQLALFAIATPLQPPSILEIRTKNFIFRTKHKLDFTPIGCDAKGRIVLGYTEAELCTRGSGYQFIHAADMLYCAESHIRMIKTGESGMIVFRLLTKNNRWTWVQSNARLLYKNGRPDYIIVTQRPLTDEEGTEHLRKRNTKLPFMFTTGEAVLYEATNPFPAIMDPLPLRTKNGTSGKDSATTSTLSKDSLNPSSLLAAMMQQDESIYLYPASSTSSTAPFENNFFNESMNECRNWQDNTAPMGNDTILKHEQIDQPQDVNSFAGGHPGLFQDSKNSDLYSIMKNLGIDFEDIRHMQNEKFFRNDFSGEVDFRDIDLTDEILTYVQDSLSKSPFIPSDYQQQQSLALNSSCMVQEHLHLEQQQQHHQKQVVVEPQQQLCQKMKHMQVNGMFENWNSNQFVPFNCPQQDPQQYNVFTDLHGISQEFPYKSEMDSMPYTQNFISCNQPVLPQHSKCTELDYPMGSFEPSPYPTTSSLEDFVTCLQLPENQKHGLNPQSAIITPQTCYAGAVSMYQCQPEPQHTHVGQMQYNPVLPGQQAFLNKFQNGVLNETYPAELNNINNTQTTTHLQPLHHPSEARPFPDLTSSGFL
In short: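 AhR agonist activity is inferred from enhanced light output of a DRE-controlled firefly luciferase reporter in HepG2 cells, measured with ONE-Glo following 24 h treatment at 37C.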

[3] = qHTS assay to identify small molecule that activate the aryl hydrocarbon receptor (AhR) signaling pathway - cell viability counter screen (AID 743086);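 also: HepG2 liver cells carrying the AhR DRE luciferase reporter; series mostly up to about 70 µM; nearly all actives have a fitted effect of over 45% in size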
In short: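 HepG2-AhR-luc (HG2L7.5c1) cells, 4000/well, were preincubated 5 h at 37C, exposed to compound in qHTS format for 24 hr at 37C, then given CellTiter-Fluor for 30 min; viability was read as fluorescence in the reporter wells.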

[4] = target: Peroxisome proliferator-activated receptor gamma (Homo sapiens) (UniProt P37231); test: qHTS assay to identify small molecule agonists of the peroxisome proliferator-activated receptor gamma (PPARg) signaling pathway (AID 743094; active = well fitted activation curve with a large enough effect in the signal ratio in the repeat runs, not every such curve was filed as active; the % refers to the signal ratio)
Sequence of Peroxisome proliferator-activated receptor gamma (Homo sapiens) (P37231 whole entry, looked up): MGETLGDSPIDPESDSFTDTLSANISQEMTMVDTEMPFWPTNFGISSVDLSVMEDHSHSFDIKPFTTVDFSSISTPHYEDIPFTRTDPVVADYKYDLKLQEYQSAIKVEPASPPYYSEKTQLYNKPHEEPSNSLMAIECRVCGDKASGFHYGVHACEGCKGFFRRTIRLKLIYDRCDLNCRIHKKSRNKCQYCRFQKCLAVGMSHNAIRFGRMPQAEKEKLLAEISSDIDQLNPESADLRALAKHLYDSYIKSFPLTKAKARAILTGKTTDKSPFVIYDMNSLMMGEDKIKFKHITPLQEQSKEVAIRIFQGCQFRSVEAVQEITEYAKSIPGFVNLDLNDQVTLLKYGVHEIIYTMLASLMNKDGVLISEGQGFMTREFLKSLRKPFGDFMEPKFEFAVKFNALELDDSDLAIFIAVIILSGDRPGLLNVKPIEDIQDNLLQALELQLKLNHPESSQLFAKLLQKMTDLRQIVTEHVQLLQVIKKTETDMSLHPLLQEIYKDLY
In short: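 Agonist activity was taken from a beta-lactamase reporter (FRET substrate, 1 h at room temperature) in HEK293H cells carrying a PPARg UAS-bla construct. Compounds in DMSO were incubated 17 h at 37C after a 5 h cell pre-incubation.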

[5] = target: Peroxisome proliferator-activated receptor gamma (Homo sapiens) (UniProt P37231); test: qHTS assay to identify small molecule antagonists of the peroxisome proliferator-activated receptor gamma (PPARg) signaling pathway (AID 743191; calls by dose curve; also: series mostly up to about 63 µM; nearly all actives have a fitted effect of over 30% in size)
In short: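 GeneBLAzer PPARg UAS-bla HEK293H cells carrying a UAS-driven beta-lactamase reporter were plated at 3000 cells/well, preincubated 5 h at 37C, then given compound for 17 h at 37C; LiveBLAzer B/G FRET substrate was read after 1 h at room temperature.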

[6] = qHTS assay for small molecule agonists of the antioxidant response element (ARE) signaling pathway (AID 743202; active = well fitted activation curve with a large enough effect in the signal ratio in the repeat runs, not every such curve was filed as active; the % refers to the signal ratio; also: potency is read from the fitted curve at half-maximal effect)
In short: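 Steps: seed ARE-bla HepG2 cells (2,000/well); incubate 5 h at 37 C; add compounds by pin tool; incubate 16 h at 37 C; add FRET substrate; read fluorescence after 2 h at RT.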

[7] = qHTS assay for small molecule agonists of the antioxidant response element (ARE) signaling pathway - cell viability counter screen (AID 743203; calls by dose curve; also: nearly all actives have a fitted effect of over 55% in size)
In short: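 Viability counter screen: CellTiter-Glo luminescence, read after 30 min at room temperature, in ARE-bla HepG2 wells. Compound exposure lasted 16 h at 37C/5% CO2, following a 5 h pre-incubation of the cells after plating.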

[8] = qHTS assay for small molecule activators of the heat shock response signaling pathway - cell viability counter screen (AID 743209); also: nearly all actives have a fitted effect of over 50% in size
In short: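 Cytotoxicity counter screen run in the same wells as the heat-shock bla reporter assay: HeLa HSE-bla cells, 5 h compound exposure at 37 C, viability read by CellTiter-Glo luminescence.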

[9] = qHTS assay for small molecule activators of the heat shock response signaling pathway (AID 743210; active = well fitted activation curve with a large enough effect in the signal ratio in the repeat runs, with a control signal flat, not every such curve was filed as active; the % refers to the signal ratio;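 also: HeLa cells with beta-lactamase reporter driven by heat shock elements; series mostly up to about 63 µM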)
In short: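 Activation of heat shock element-controlled beta-lactamase expression is measured in HeLa cells by LiveBLAzer FRET fluorescence, with compound exposure lasting 5 h at 37 C and substrate loading 2.5 h at room temperature.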

[10] = qHTS assay to identify small molecule agonists of the peroxisome proliferator-activated receptor delta (PPARd) signaling pathway - cell viability counter screen (AID 743211); also: nearly all actives have a fitted effect of over 55% in size
In short: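 qHTS cell viability: PPARd-bla HEK293H; 17 h cpd, 37C; CellTiter-Glo, luminescence at 30 min RT.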

[11] = target: Peroxisome proliferator-activated receptor delta (Homo sapiens) (UniProt Q03181); test: qHTS assay to identify small molecule agonists of the peroxisome proliferator-activated receptor delta (PPARd) signaling pathway (AID 743212; calls by dose curve)
Sequence of Peroxisome proliferator-activated receptor delta (Homo sapiens) (Q03181 whole entry, looked up): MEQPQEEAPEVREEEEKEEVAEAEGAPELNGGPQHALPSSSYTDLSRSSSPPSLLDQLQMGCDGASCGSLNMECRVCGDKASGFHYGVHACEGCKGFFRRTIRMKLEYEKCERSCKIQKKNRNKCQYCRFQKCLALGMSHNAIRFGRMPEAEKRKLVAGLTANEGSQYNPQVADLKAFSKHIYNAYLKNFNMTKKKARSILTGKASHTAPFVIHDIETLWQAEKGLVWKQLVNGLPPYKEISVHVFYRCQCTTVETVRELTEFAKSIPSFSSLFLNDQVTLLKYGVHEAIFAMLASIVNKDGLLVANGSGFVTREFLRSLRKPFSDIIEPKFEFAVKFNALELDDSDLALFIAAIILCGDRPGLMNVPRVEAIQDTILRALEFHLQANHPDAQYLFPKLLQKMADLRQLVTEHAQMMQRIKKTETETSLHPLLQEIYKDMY
In short: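 Cells expressing a UAS-driven beta-lactamase reporter (PPARd-bla HEK293H) were given test compounds after a 5 h settle and kept at 37 C. Reporter activity was then measured as FRET fluorescence using LiveBLAzer B/G substrate.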

[12] = qHTS assay to identify small molecule antagonists of the peroxisome proliferator-activated receptor delta (PPARd) signaling pathway - cell viability counter screen (AID 743213); also: nearly all actives have a fitted effect of over 50% in size
In short: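 Viability counter-screen, qHTS format: PPARd-bla HEK293H, L165041 300 nM final, 17 h compound exposure at 37 C, CellTiter-Glo luminescence after 30 min RT.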

[13] = target: Peroxisome proliferator-activated receptor delta (Homo sapiens) (UniProt Q03181); test: qHTS assay to identify small molecule antagonists of the peroxisome proliferator-activated receptor delta (PPARd) signaling pathway (AID 743215; active = well fitted inhibition curve with a large enough effect in the signal ratio in the repeat runs, not every such curve was filed as active; the % refers to the signal ratio;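 also: cells stimulated with agonist L165041 at 300 nM final during compound exposure; series mostly up to about 62 µM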)
In short: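 Agonist L165041 (300 nM final) added with compound to PPARd-bla HEK293H UAS-bla reporter cells; 17 h incubation at 37 C. Read-out: LiveBLAzer FRET substrate, 2 h at room temperature, fluorescence intensity.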

[14] = qHTS assay to identify small molecule agonists of the farnesoid-X-receptor (FXR) signaling pathway - cell viability counter screen (AID 743218); also: nearly all actives have a fitted effect of over 45% in size
In short: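 Viability counter screen in the same wells: CellTiter-Glo luminescence, 30 min room-temperature incubation, measured after the beta-lactamase read. Cells were GeneBLAzer FXR-UAS-bla HEK 293T, compound-treated 16 h at 37C.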

[15] = qHTS assay to identify small molecule antagonists of the farnesoid-X-receptor (FXR) signaling pathway - cell viability counter screen (AID 743221; active = well fitted cell-killing curve with a large enough effect in the repeat runs, not every such curve was filed as active; also: nearly all actives have a fitted effect of over 50% in size)
In short: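 After a 5 h settling period, FXR-bla HEK 293T cells receive compound and chenodeoxycholic acid (50 uM final) and incubate 16 h at 37 C; CellTiter-Glo luminescence, read after 30 min at room temperature, reports cell viability.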

[16] = qHTS assay to identify small molecule antagonists of the peroxisome proliferator-activated receptor gamma (PPARg) signaling pathway - cell viability counter screen (AID 743194); also: nearly all actives have a fitted effect of over 55% in size
In short: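 PPARg-UAS-bla HEK293H cells were plated, rested 5 h at 37 C, then treated with compounds plus rosiglitazone (50 nM final) for 17 h at 37 C; viability was then read by CellTiter-Glo luminescence after 30 min at room temperature.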

[17] = target: Vitamin D3 receptor (Homo sapiens) (UniProt P11473); test: qHTS assay to identify small molecule agonists of the vitamin D receptor (VDR) signaling pathway (AID 743222; calls by dose curve)
Sequence of Vitamin D3 receptor (Homo sapiens) (P11473 whole entry, looked up): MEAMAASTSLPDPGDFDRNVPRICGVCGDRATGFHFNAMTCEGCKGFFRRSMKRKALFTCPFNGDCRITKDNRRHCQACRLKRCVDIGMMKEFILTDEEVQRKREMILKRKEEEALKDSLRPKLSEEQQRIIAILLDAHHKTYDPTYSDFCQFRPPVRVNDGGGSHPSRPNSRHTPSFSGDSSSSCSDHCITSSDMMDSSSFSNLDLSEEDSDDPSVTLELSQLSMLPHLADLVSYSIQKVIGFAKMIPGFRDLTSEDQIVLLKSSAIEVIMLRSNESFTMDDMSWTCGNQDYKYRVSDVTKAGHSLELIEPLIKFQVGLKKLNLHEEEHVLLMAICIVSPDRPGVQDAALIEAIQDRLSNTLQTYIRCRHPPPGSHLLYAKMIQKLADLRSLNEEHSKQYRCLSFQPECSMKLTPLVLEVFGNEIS
In short: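 Agonist mode, beta-lactamase reporter: fluorescence from LiveBLAzer B/G FRET substrate (2 h, room temperature) read after 16 h compound treatment at 37 C of VDR-bla cells, which were pre-incubated 4 h after seeding.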

[18] = target: Vitamin D3 receptor (Homo sapiens) (UniProt P11473); test: qHTS assay to identify small molecule antagonists of the vitamin D receptor (VDR) signaling pathway (AID 743223; active = well fitted inhibition curve with a large enough effect in the signal ratio in the repeat runs, not every such curve was filed as active; the % refers to the signal ratio)
In short: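 Reporter line VDR-bla; stimulus 1alpha,25-(OH)2 vitamin D3, 3 nM final; compound co-addition, 16 h 37C/5% CO2; LiveBLAzer B/G substrate 2 h RT; fluorescence intensity.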

[19] = target: Bile acid receptor (Homo sapiens) (UniProt Q96RI1); test: qHTS assay to identify small molecule agonists of the farnesoid-X-receptor (FXR) signaling pathway (AID 743220; active = well fitted activation curve with a large enough effect in the signal ratio in the repeat runs, not every such curve was filed as active; the % refers to the signal ratio)
Sequence of Bile acid receptor (Homo sapiens) (Q96RI1 whole entry, looked up): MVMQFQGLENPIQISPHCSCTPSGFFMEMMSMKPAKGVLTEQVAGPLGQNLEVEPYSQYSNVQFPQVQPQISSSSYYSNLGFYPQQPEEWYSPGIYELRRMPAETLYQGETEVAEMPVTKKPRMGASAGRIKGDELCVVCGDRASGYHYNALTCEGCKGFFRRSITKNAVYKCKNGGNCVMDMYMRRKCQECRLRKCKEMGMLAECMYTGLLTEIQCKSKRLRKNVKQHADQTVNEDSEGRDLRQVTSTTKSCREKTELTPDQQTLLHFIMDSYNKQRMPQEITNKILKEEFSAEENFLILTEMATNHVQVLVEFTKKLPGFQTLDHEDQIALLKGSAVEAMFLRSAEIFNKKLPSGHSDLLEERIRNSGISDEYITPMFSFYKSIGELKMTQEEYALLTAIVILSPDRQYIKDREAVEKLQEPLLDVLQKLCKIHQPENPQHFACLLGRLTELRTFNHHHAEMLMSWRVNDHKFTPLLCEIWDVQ
In short: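 FXR-UAS-bla HEK 293T cells carrying a UAS-driven beta-lactamase reporter were plated for 5 h at 37C/5% CO2, then exposed to DMSO-dissolved Tox21 10K compounds for 16 h at 37C. A LiveBLAzer B/G FRET substrate was loaded for 2 h at room temperature before fluorescence reading.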

[20] = target: Bile acid receptor (Homo sapiens) (UniProt Q96RI1); test: qHTS assay to identify small molecule antagonists of the farnesoid-X-receptor (FXR) signaling pathway (AID 743217; active = well fitted inhibition curve with a large enough effect in the signal ratio in the repeat runs, not every such curve was filed as active; the % refers to the signal ratio)
In short: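 Antagonist mode: chenodeoxycholic acid at 50 uM final stimulates a UAS-driven beta-lactamase reporter in HEK 293T FXR-bla cells during 16 h, 37C compound exposure. Read-out is FRET substrate fluorescence after 2 h at room temperature.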

Measured: Potency

O=C(O)c1cc(=O)c2c(OCC(O)COc3cccc4oc(C(=O)O)cc(=O)c34)cccc2o1
not listed: [16] | [17] | [18] | [19] | [20]
inactive: all other assays above

CC(=O)CC(=O)Nc1ccccc1C
not listed: [7] | [11] | [13] | [19] | [20]
inactive: all other assays above

CCCCCCCCCC
not listed: [7] | [11] | [20]
inactive: all other assays above

Cc1ccc(S(N)(=O)=O)cc1
not listed: [11] | [13] | [20]
inactive: all other assays above

CCCCC(CC)COC(=O)C(C#N)=C(c1ccccc1)c1ccccc1 (stereo not given)
not listed: [4] | [5] | [6] | [7] | [19] | [20]
inactive: all other assays above

C/C=C1/CC2C=CC1C2 (stereo not given)
not listed: [5] | [11] | [13] | [16] | [19] | [20]
inactive: all other assays above

CCCCCOC(C)=O
not listed: [3] | [7] | [20]
inactive: all other assays above

CSCCC=O
not listed: [3] | [9] | [20]
inactive: all other assays above

CN(C)CCOCCN(C)C
62.3 µM (active) and inactive: [2]
not listed: [3] | [12] | [20]
inactive: all other assays above

COS(C)(=O)=O
not listed: [7] | [16] | [19] | [20]
inactive: all other assays above

CN(C)CCC(c1ccccc1)c1ccccn1 (stereo not given)
not listed: [4] | [5] | [13] | [19] | [20]
inactive: all other assays above

CCCCCCCCCCCCCCCO
not listed: [3] | [11] | [20]
inactive: all other assays above

CC1CCC(C(C)C)C(O)C1 (stereo not given)
not listed: [3] | [9] | [20]
inactive: all other assays above

CC(O)COCC(C)O (stereo not given)
not listed: [7] | [16] | [20]
inactive: all other assays above

O=C(OCCOCCOC(=O)c1ccccc1)c1ccccc1
not listed: [3] | [11]
inactive: all other assays above

O=c1[nH]nnc2ccccc12
not listed: [3] | [16] | [20]
inactive: all other assays above

C#C[C@]1(O)CC[C@H]2[C@@H]3CCC4=CC(=O)CC[C@@H]4[C@H]3CC[C@@]21C
active: [6] 24.3 µM
not listed: [3] | [7] | [11] | [17] | [18] | [19] | [20]
inactive: all other assays above

O=C(O)c1ccc2c(c1)C(=O)OC2=O
not listed: [3] | [11] | [13]
inactive: all other assays above
